HT1080 IDH1KD tx = toxicity to HT-1080 IDH1 knockdown cells (counter line). hit rate 2% among 360,000. HT-1080 IDH1 knockdown viability, ATP luminescence, 48 h. Potency, µM (titrated, usually from 46.1 µM), most hits filed as cytotoxic. AID 686971
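% activity derives from luminescence (CellTiter-Glo), normalised to DMSO and no-cell wells. HT-1080-IDH1KD cells, 750/well, had 48 h compound exposure at 37 °C.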
IL-1B inflam inh = inflammasome signaling inhibition, IL-1 beta readout. THP-1 LPS/ATP IL-1B secretion, AlphaLISA, 16 h; hits give low values. activity change, % at 57.5 µM. hit rate 4.7% among 360,000; in the data active = activity change below about -50%; inconclusive = mostly about -30% to -49%
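THP-1 cells pretreated 1 hr with compounds (up to 57.5 uM final), then stimulated with LPS (250 ng/mL final) plus ATP (1.25 mM final); secreted IL-1B measured by AlphaLISA after 16 hr, decreased signal indicating inhibition.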
HT1080-NT tox = kills 2HG-producing HT-1080-NT fibrosarcoma cells; HT-1080-NT fibrosarcoma viability, CellTiter-Glo ATP luminescence, 48 h; hit rate 1.6% among 360,000; Potency, µM (doses to about 46.1 µM), actives largely listed as cytotoxic;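 note: NT is the 2HG producing partner of a matched IDH1 knockdown line; nearly all actives have a fitted effect of over 55% in size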
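Viability of the 2HG-overproducing fibrosarcoma line after 48 hours of compound exposure at 37 degrees C was determined by luminescence with CellTiter-Glo, and concentration-effect curves were then fitted and categorized.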
TDP1 cell CPT = DT40-hTDP1 cell growth loss with CPT; hit rate 12% among 420,000; chicken DT40 Tdp1-/-;hTDP1 cells + 20 nM CPT, ATP luminescence, 48 h; Potency, µM (highest dose often 46.2 µM), usual class: inhibitors; note: nearly all actives have a fitted effect of over 55% in size
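Chicken DT40 Tdp1-/- cells complemented with human TDP1, 400 cells/well, exposed to compounds plus 20 nM camptothecin for at least 48 h at 37 C; viability read as ATP content by CellTiter-Glo luminescence.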
DT40 TDP1 no CPT = qHTS for Inhibitors of human tyrosyl-DNA phosphodiesterase 1 (TDP1): qHTS in cells in absence of CPT; DT40 Tdp1-/- hTDP1 cells, no CPT, ATP luminescence, 48 h; Potency, µM (doses to about 46.2 µM), actives largely listed as inhibitors; hit rate 15% among 420,000; note: nearly all actives have a fitted effect of over 55% in size
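Readout: luminescence from CellTiter-Glo after 30 min in the dark at RT. Cells: DT40 Tdp1-/- with stable hTDP1, 400/well. Exposure: compounds alone, ≥48 hr, 37 °C.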
12-LOX inh = ALOX12 (human) lipoxygenase inhibition; P18054; purified 12hLO, xylenol orange hydroperoxide absorbance; hit rate 1.1% among 580,000; Potency, µM (series often up to 108 µM), most hits filed as inhibitors; AID 1671190
Target sequence (P18054 whole entry, looked up): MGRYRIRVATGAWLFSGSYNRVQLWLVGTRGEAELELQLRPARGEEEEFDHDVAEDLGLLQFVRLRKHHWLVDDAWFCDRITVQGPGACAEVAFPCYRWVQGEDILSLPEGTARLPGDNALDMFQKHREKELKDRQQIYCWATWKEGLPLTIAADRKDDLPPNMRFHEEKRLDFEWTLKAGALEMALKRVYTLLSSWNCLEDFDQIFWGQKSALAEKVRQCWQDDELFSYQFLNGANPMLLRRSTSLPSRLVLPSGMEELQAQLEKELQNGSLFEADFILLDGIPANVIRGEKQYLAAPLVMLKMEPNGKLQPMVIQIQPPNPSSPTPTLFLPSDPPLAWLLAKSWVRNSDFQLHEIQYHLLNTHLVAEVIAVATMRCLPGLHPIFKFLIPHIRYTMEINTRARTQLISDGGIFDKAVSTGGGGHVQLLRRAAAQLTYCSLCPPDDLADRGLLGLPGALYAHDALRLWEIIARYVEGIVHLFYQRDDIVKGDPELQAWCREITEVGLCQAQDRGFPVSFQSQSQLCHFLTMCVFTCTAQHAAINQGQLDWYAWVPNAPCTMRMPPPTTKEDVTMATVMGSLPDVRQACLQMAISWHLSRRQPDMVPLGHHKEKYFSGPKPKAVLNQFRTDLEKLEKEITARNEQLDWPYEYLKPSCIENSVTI
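Purified human 12hLO at 150 nM in 25 mM Hepes, 0.01% Triton X-100, pH 7.0, preincubated 15 min at room temperature with compound. Reaction started with 40 uM arachidonic acid, 30 min at room temperature. Hydroperoxide measured by Fe-xylenol orange, 573/405 nm absorbance ratio.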
Numbers stand for hits; - = inactive; ? = inconclusive; . = not tested or not shown. The entries come from a sample that favours hits as a whole. Unless noted, calls come from the whole dose curve; as a rule, active = well fitted curve in the direction sought with a large enough effect; inconclusive = small, poorly fitted or top-dose-only effect, or another doubt; inactive = no such curve, though single readings can be large; an effect the other way counts as inactive or inconclusive.

SMILES	HT1080 IDH1KD tx	IL-1B inflam inh	HT1080-NT tox	TDP1 cell CPT	DT40 TDP1 no CPT	12-LOX inh
CCN1CCN(c2oc(-c3ccccc3C)nc2S(=O)(=O)c2ccccc2)CC1	-	-	-	?	18µM	?
O=Cc1ccnc(-c2ccc(OC(=O)c3ccco3)cc2)n1	-	-86	-	5.2µM	5.8µM	-
Cc1ccc(C)c(N2CCN(C(=O)c3cc4c(=O)n(Cc5ccco5)ccc4nc3C)CC2)c1	.	.	.	?	16µM	?
CCOC(=O)C(C(C)C)C(N)Cc1ccc(F)cc1 (configuration not stated)	-	-	-	-	?	?
CCOC(=O)c1c(N2C(=O)C3C4C=CC(O4)C3C2=O)sc2c1CCCC2 (configuration not stated)	-	-	-	8.2µM	16.4µM	?
CCn1nnnc1SCC(=O)N(Cc1cccs1)c1ccc2c(c1)OCCO2	.	.	.	.	.	-
COc1ccc(OC)c(Nc2nc(N)c([N+](=O)[O-])c(NC3CCCCC3)n2)c1	-	-	-	8.2µM	?	-
CCOc1ccccc1NC(=O)C(C)Sc1cc(-c2ccccc2)nc(C)n1 (configuration not stated)	.	.	.	15µM	16µM	-
O=C(Nc1nnc(-c2ccccc2)o1)c1cc(Cl)sc1Cl	-	-	-	7.3µM	9.2µM	-
CCN(CC)C(=O)C1=C(C)N(Cc2ccc(F)cc2)C(=O)C(CC(=O)NC(c2ccccc2)c2ccccc2)C1 (configuration not stated)	-	?	-	?	20.6µM	?
CCOc1ccc(NC2=CC(=O)CC(C)(C)C2)cc1	.	.	.	.	.	-
CCN1CCN(C2=C(NS(=O)(=O)c3ccccc3)C(=O)c3ccccc3C2=O)CC1	-	-	-	20.6µM	16.4µM	-
COCCNC(=O)c1cccc(Nc2nc3ccccc3n3nnnc23)c1	.	.	.	-	?	-
CCn1nc(C)c(NC(=O)Nc2cccc(Cl)c2Cl)c1C	-	-	-	-	-	-
CCOc1ccc(N2C(=O)c3[nH]nc(-c4ccc(OC)cc4)c3C2c2cccs2)cc1 (configuration not stated)	.	.	.	23µM	26µM	?
CCOc1ccc(CN2CCCC(CO)(Cc3ccc(F)cc3)C2)cc1 (configuration not stated)	?	?	?	-	?	-
Cc1ccc(NC(=O)CSc2nc3nccnc3c(=O)n2CCc2c[nH]c3ccccc23)cc1C	.	.	.	13µM	12µM	-
C#CCn1c(C2CC(=O)N(c3ccc(OCC)cc3)C2)nc2ccccc21 (configuration not stated)	.	.	.	?	?	-
Cc1noc(C)c1CSc1nc2ccccc2c(=O)n1-c1ccc(Cl)cc1	7.08µM	-	10µM	18.4µM	14.6µM	-
C#CC(CC)(CC)NC(=O)C1CC(C)=C(C)CC1C(=O)O (configuration not stated)	.	.	.	.	.	-
CCc1noc(-c2ccn3c(CNC(=O)c4cccc5[nH]ccc45)nnc3c2)n1	.	.	.	.	.	-
Cc1ccc(-n2ncc3c(SCC(N)=O)ncnc32)cc1C	-	-	-	?	?	-
CN1CCN(S(=O)(=O)c2cc3cc(Br)ccc3oc2=O)CC1	.	.	.	.	.	-
C=CCOc1ccc(C(=O)/C=C2/C(=O)Nc3ccccc32)cc1	?	-91.7	?	16.4µM	13µM	-
COc1ccccc1N1CCN(c2ncnc3c2cnn3C)CC1	.	.	.	?	18µM	-
SMILES	HT1080 IDH1KD tx	IL-1B inflam inh	HT1080-NT tox	TDP1 cell CPT	DT40 TDP1 no CPT	12-LOX inh
OC[C@H]1OC([S-])[C@H](O)[C@@H](O)[C@@H]1O.[Au+] (some centres not stated)	.	.	.	24µM	-	.
Cc1cc(NC(=O)c2ccc(S(=O)(=O)N3CCCC3)cc2)nc2c1c(=O)oc1ccccc12	-	-	-	7.3µM	10µM	-
CC(CN(C)Cc1nc(Cc2cccc(C(F)(F)F)c2)no1)CN1CCCC1 (configuration not stated)	-	-	-	21µM	23µM	-
CCN1CCN(CCNC(=O)CS(=O)Cc2nc(-c3ccc(Cl)cc3)oc2C)CC1 (configuration not stated)	.	.	.	.	.	-
C[C@H]1C[C@H]2[C@@H]3CCC4=CC(=O)C=C[C@]4(C)[C@@]3(Cl)[C@@H](O)C[C@]2(C)[C@@]1(O)C(=O)CO	-	-59	?	?	?	-
CCCc1noc(-c2cccn3c(CNC(=O)c4cccc(Cl)c4)nnc23)n1	.	.	.	.	.	-
Cn1c(=O)c2c(ncn2CC(=O)Nc2cccc([N+](=O)[O-])c2)n(C)c1=O	.	.	.	.	.	-
CCN1C(=O)[C@@H]2Cc3c([nH]c4ccccc34)C(c3cc(OC)c(OC)c(OC)c3)N2C1=S (some centres not stated)	?	-	?	?	?	-
Cc1cn2nc(C(=O)N3CCC(NC(=O)COc4ccccc4)CC3)cc2c(=O)[nH]1	.	.	.	.	.	-
CCc1cc(C(=O)N2CCCC(CNC(=O)c3ccc(-c4ccccc4)cc3)C2)no1 (configuration not stated)	-	-	-	?	16µM	-
COc1cccc(/C=N/N2CCN(c3ccncc3S(=O)(=O)N3CCCCC3)CC2)c1	-	-	-	?	2.6µM	-
CC1CCCN(C(=O)COc2ccc(-c3ccccc3)cc2)C1 (configuration not stated)	-	?	-	?	15µM	-
O=C(COc1ccccc1)Nc1ccc(S(=O)(=O)N(Cc2ccccc2)c2ccccc2)cc1	.	.	.	?	15µM	-
CN1C(=O)C(CC(=O)NCc2ccccc2)=C2CCCCC21 (configuration not stated)	.	.	.	.	.	-
Cc1c(-c2ccccc2)nc2ccccc2c1C(=O)NC1CC1	.	.	.	.	.	-
Cc1nc(CN2Cc3nc(-c4cccc(C(F)(F)F)c4)ccc3OCC2=O)cs1	.	.	.	.	.	-
O=C1OCC2(CCN(Cc3ccc4c(c3)CCO4)C2)N1Cc1ccccc1 (configuration not stated)	.	.	.	.	.	56.2µM
COc1ccc(NS(=O)(=O)c2ccc(N3CCCC3)c(NC(=S)Nc3cccc(C)c3C)c2)cc1	-	?	-	11.6µM	9.2µM	15.8µM

Bioassay records (PubChem BioAssay)
